Among the data in ChEMBL document CHEMBL3988442, “University of Dundee, Small-Polar-MMV Screening Library” (2021) are Percent Effect values, retold here.

The structures appear in SMILES notation.

This assay deals with T1, Tyrosyl-tRNA synthetase, putative (Trypanosoma cruzi (strain CL Brener)) (UniProt Q4DSP6).
T1 sequence (whole entry): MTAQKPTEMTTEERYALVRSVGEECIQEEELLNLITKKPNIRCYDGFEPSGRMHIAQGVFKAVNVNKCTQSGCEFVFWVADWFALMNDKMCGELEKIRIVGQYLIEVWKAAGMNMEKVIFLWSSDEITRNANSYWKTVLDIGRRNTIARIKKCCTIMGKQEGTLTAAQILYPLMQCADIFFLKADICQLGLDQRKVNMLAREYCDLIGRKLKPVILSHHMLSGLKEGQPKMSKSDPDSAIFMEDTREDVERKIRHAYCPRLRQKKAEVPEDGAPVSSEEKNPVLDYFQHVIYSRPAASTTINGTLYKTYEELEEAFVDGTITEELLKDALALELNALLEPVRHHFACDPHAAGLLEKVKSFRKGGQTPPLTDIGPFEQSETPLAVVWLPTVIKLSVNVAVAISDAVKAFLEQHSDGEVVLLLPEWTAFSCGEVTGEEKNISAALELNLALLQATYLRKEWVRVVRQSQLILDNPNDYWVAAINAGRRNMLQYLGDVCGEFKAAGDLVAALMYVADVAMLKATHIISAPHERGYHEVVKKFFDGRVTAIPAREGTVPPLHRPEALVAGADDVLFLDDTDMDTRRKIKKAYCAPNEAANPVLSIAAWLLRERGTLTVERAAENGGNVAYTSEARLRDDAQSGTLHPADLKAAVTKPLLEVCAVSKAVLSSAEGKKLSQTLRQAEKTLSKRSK
Description: Trypanosoma cruzi tyrosyl tRNA synthetase (TcYRS) SOP. Particulars: 30 µM. Type of assay: functional. More on the design: scale not given: direction of the effect not stated beside the values.
As for `CCn1cc(Br)c(C(=O)NCc2cccnc2)n1`, the Percent Effect came to 16.1%.

Consider `Cn1nc2c(cc1=O)CN(CCc1nc3ccccc3c(=O)[nH]1)CC2`, for which the Percent Effect turned out to be 0%.

On to `COc1cccc2c1OCC(CNC(=O)CSc1nc(N)n[nH]1)C2` (stereo not given), for which the Percent Effect was 21%.

In the case of `COCCCNC(=O)CN(C)C(=O)c1cc(C)ccc1N(C)C(C)C`, the Percent Effect is 13.4%.

Take `c1ccc2sc(CN3CCCC3c3noc(C4CC4)n3)nc2c1` (stereo not given): the Percent Effect was found to be 23.2%.

For the compound `COCCO[C@@H]1CCN(Cc2csc(C)n2)[C@H]1Cc1ccccc1`, the Percent Effect is -1.24%.

Regarding `C[C@@H]1CN(C(=O)c2ccsc2)C[C@]12CCN(c1ccsc1)C2=O`, the Percent Effect was found to be 3.85%.

`CC(O)CC(C)(C)CNC(=O)NCc1cccc(-n2cncn2)c1` (stereo not given): the Percent Effect is 1.24%.

For `Cc1c(C(=O)NCC(C)C)nnn1-c1cccc2c1CCN(C)C2`, the Percent Effect was 15.6%.

Regarding `COc1ccc(CNCC(C)Oc2ccccn2)cc1Br` (stereo not given), the Percent Effect turned out to be 12.8%.

For the compound `Cc1ccc(CN2CCc3ncc(CNS(C)(=O)=O)n3CC2)o1`, the Percent Effect was determined as 16.1%.

As to `Cc1nc(CN2CCCC(NCc3c(C)nc4sccn34)C2)no1` (stereo not given), the Percent Effect stood at 19.5%.

`Cc1cn2nc(N3CCCN(Cc4noc(C)n4)CC3)sc2n1`: the Percent Effect was 12.7%.

Consider `CC(NC(=O)NCCNc1cnccn1)c1cccs1` (stereo not given), for which the Percent Effect worked out at 24.4%.

On to `CCOCC1CN(Cc2cccc(C#N)c2)Cc2nccn2C1` (stereo not given), for which the Percent Effect is 3.7%.

Turning to `COc1ccc(OCc2nc(C(=O)N3CC[C@H](O)[C@@H](O)C3)co2)cc1`, the Percent Effect worked out at 12.2%.

For `O=C(CN1CCCC1Cn1cncn1)NCCc1c(F)cccc1F` (stereo not given), the Percent Effect was found to be 18.5%.

Take `CN(C)c1ncnc2c1CCN(CC1CCOC1)CC2` (stereo not given): the Percent Effect is 15.4%.

As to `CC(C)N(CC(N)=O)Cc1csc(COc2ccc(F)cc2)n1`, the Percent Effect came to 24.1%.

In the case of `Cc1nc(CN2CCCN(C(=O)c3ccccn3)CC2)oc1C`, the Percent Effect came out at 11.8%.
